Assay outcomes (PubChem)
Hits are enriched below; roughly 1.7% of the tested compounds scored in any of these assays.
FGF22 binding – FGF22 (human) thermal shift binding; Q9HCT0; recombinant FGF22 thermal shift, SYPRO orange fluorescence; percent of sucrose octasulfate shift, DMSO zero; activity (Tm shift, normalised), % at 9.99 µM; actives 1.5% (n = 340,000); AID 651658;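 active = mean Tm shift, scaled 0 neutral to 100 positive control, at about 1.3% or above, every replicate too, limit read from the data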
Target sequence (Q9HCT0 whole entry, looked up): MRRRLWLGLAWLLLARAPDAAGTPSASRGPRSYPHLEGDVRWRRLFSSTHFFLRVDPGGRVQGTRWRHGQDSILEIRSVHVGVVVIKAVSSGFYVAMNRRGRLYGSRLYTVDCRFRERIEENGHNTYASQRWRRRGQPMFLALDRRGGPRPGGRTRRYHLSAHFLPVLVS
Vif inh – HIV Vif inhibition; HEK293T cells, Vif self-association by quenched fluorescence, imaging, 24 h; inhibition, % at 7.49 µM; actives 0.35% (n = 340,000); AID 602346; in the data active = inhibition above about 50%, passing the limit was not always enough
CFTR F508del cor – correctors of CFTR F508del function in bronchial epithelial cells. CFBE cells, YFP halide quenching; stimulated with forskolin plus potentiator P3; % fluorescence drop versus neutral controls. activity (quench increase), % at 7.58 µM. actives 0.36% (n = 350,000);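 active = mean added fluorescence quench of at least 8% versus neutral control, with both replicates also reaching 8%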;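 also: cells transiently co-express mutant CFTR-F508del with the halide-sensitive YFP; corrector assay measuring rescue of mutant channel to the surface after 24 h compound exposure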
Each line names hits and unclear results; the compound was inactive in the other large screens.

OCCNCCCCSc1ccc(Cl)cc1	none
O=C(Nc1cccc(Cl)c1)N[C@H]1CC[C@@H](CCNC(=O)C2CCC2)O[C@@H]1CO	none (no result: Vif inh)
C[C@@H]1CN([C@H](C)CO)C(=O)c2cc(NC(=O)Cc3ccccc3)ccc2O[C@@H]1CN(C)C(=O)NC1CCCCC1	none (no result: Vif inh)
COc1ccc2c3c(n(C)c2c1)[C@H](CO)N(Cc1ccc2c(c1)OCO2)CC31CN(C(C)=O)C1	none (no result: Vif inh)
COc1cc(C(=O)Oc2cccc(C)c2)cc(OC)c1OC	none (no result: FGF22 binding, CFTR F508del cor)
N#C[C@H]1[C@H](c2ccc(-c3cccc(F)c3)cc2)[C@@H](CO)N1C(=O)NC1CCCCC1	none (no result: FGF22 binding, Vif inh)
CCOc1ccccc1-c1cc(C(=O)N/N=C/c2cccnc2)c2ccccc2n1	none
CCOC(=O)COc1ccc(S(=O)(=O)Nc2ccc(C)cc2)cc1	none (no result: FGF22 binding, CFTR F508del cor)
C[C@@H]1CN([C@H](C)CO)C(=O)c2cc(NC(=O)NC3CCCCC3)ccc2O[C@@H](C)CCCCO[C@@H]1CN(C)Cc1ccncc1	none (no result: Vif inh)
COC(=O)[C@]1(Cc2ccccc2)N[C@H](CN(C)C(=O)NC(C)C)[C@@H]2C(=O)N(Cc3ccccc3)C(=O)[C@@H]21	none
COc1ccccc1Cc1nc(-c2ccncc2)no1	FGF22 binding 43.1 (no result: Vif inh)
O=C(c1ccccc1)c1ccccc1N1C(=O)C=CC1=O	none (no result: FGF22 binding)
COC(=O)[C@@H]1[C@@H](CO)[C@@H]2Cn3c(ccc(-c4ccccc4)c3=O)[C@@H]2N1C(=O)CC1CC1	none (no result: Vif inh, CFTR F508del cor)
CN(Cc1c(F)cccc1Cl)C(=O)c1ccc(NC(=O)CC2SC(N3CCCCC3)=NC2=O)cc1 (stereo not drawn)	CFTR F508del cor 10.9
O=C(O)c1ccc(N2C(=O)CCCC2=O)cc1	none
O=C(c1cc(Cl)c(=O)n(Cc2ccccc2)c1)N1CCOCC1	Vif inh 62.1 (no result: FGF22 binding, CFTR F508del cor)
COC(=O)c1ccc(COc2ccc(F)cc2)o1	none
Cc1ccc(/C(N)=N/OC(=O)c2cc(-c3ccccc3)nc3ccccc23)cc1	none (no result: FGF22 binding, CFTR F508del cor)
O=C(N/N=C/c1cccs1)c1cc(-c2ccncc2)nc2ccccc12	Vif inh 116.7 (no result: FGF22 binding, CFTR F508del cor)
C[C@H](CO)N1C[C@H](C)[C@H](CN(C)Cc2ccccc2C(=O)O)Oc2cc(-c3ccc(C(=O)N(C)C)cc3)ccc2S1(=O)=O	none (no result: Vif inh)
COc1cccc(NC(=O)N(C)C[C@H]2Oc3cc(-c4ccccc4OC)ccc3S(=O)(=O)N([C@H](C)CO)C[C@H]2C)c1	none (no result: Vif inh)
Cc1ccccc1S(=O)(=O)NC1OC(=O)C(Cl)=C1Cl (stereo not drawn)	none (no result: FGF22 binding, CFTR F508del cor)
COc1ccc(NC(=O)CNC(c2ccccc2)c2ccccc2)cc1Cl	none
Cc1ccc(SCC(=O)Nc2cc([N+](=O)[O-])ccc2O)cc1	FGF22 binding 42.9 (no result: CFTR F508del cor)
O=C(Nc1nc(-c2ccccn2)cs1)c1ccc2c(c1)OCCO2	none (no result: Vif inh)
CC(Oc1ccccc1Cl)C(=O)Nc1ccc(S(=O)(=O)Nc2nccs2)cc1 (stereo not drawn)	CFTR F508del cor 8.7
COc1ccc(-c2n(CC(=O)OC3CC(C)CCC3C(C)C)c3ccccc3[n+]2C)cc1 (stereo not drawn)	FGF22 binding 44.0
COC(=O)c1sc(-c2ccc(C(C)(C)C)cc2)cc1NC(=O)COCC(=O)O	none (no result: Vif inh)
O=C(CC1CC1)Nc1ccc2c(c1)[C@@H]1C[C@H](CC(=O)N3CCOCC3)O[C@@H](CO)[C@@H]1O2	none (no result: Vif inh)
CNC[C@@H]1OCCCC[C@H](C)Oc2ccc(NC(=O)Nc3ccc(C(F)(F)F)cc3)cc2C(=O)N([C@H](C)CO)C[C@H]1C	none (no result: FGF22 binding, Vif inh)
COc1ccc(NC(=O)c2ccc(-c3ccccc3C(F)(F)F)o2)cc1	FGF22 binding 44
C[C@H]1CCCCO[C@@H](CN(C)C(=O)Cc2ccccc2)[C@@H](C)CN([C@@H](C)CO)C(=O)c2cc(NS(=O)(=O)c3ccc(F)cc3)ccc2O1	none (no result: Vif inh)
CCN(C(=O)COC(=O)c1ccc(Cl)c(N)c1)C1CCS(=O)(=O)C1 (stereo not drawn)	FGF22 binding 43
CC(C)NC(=O)Nc1ccc2c(c1)CC(=O)N([C@H](C)CO)C[C@@H](C)[C@H](CN(C)C(=O)Nc1ccc(C(F)(F)F)cc1)O2	none (no result: Vif inh)
CCCC#Cc1ccc([C@@H]2[C@H](CO)N3C(=O)CN(C(=O)c4ccc(F)cc4)C[C@@H]23)cc1	none (no result: FGF22 binding, Vif inh)
Cc1c(-n2c(SCC(C)C)nc3ccccc3c2=O)c(=O)n(-c2ccccc2)n1C	none
C[C@@H]1CCCCO[C@@H](CN(C)S(=O)(=O)c2ccc(Cl)cc2)[C@H](C)CN([C@H](C)CO)C(=O)c2cc(NC(=O)CCCN(C)C)ccc2O1	none (no result: Vif inh)
O=C(C[C@H]1CC[C@H]2[C@@H](COC[C@H](O)CN2C(=O)C2CC2)O1)NCc1ccncc1	none (no result: Vif inh)
COc1cc(OC)cc(C(=O)NCC(=O)OCC(=O)Nc2cc(S(C)(=O)=O)ccc2Cl)c1	none
C[C@@H]1CN([C@H](C)CO)C(=O)c2cccc(NC(=O)C3CCCCC3)c2O[C@H]1CN(C)S(=O)(=O)c1ccc(Cl)cc1	none (no result: Vif inh)
C#CCN(C)CCCOc1ccc(Cl)cc1Cl	CFTR F508del cor 8.9
COc1cc(C(=O)Nc2cccc(C)n2)ccc1OCC(=O)N1CCOCC1	none
C=CCn1c(SCC(=O)Nc2ccccc2-c2ccccc2)nc2cc(C(=O)O)ccc2c1=O	FGF22 binding 43.3
COCC(=O)Nc1ccc2c(c1)OC[C@@H](C)N(Cc1ccccc1)C[C@@H](C)[C@@H](OC)CN(C)C2=O	none (no result: Vif inh)
C[C@@H]1CCCCO[C@H](CN(C)C(=O)Nc2ccccc2)[C@H](C)CN([C@@H](C)CO)C(=O)c2cc(NC(=O)c3ccncc3)ccc2O1	none (no result: FGF22 binding, Vif inh)
OCCC1CN(Cc2cnn(-c3ccc(F)cc3)c2)CCN1Cc1ccsc1 (stereo not drawn)	none (no result: CFTR F508del cor)
O=C(C[C@H]1C=C[C@H](NC(=O)c2ccncc2)[C@H](CO)O1)NCC1CCCCC1	none (no result: Vif inh)
O=C(N/N=C/c1ccc(OC(F)F)cc1OC(F)F)c1cccc(S(=O)(=O)N2CCOCC2)c1	FGF22 binding 44
Cc1ccc(S(=O)(=O)Nc2ccc3c(c2)CC(=O)N([C@@H](C)CO)C[C@@H](C)[C@@H](CN(C)C(=O)Nc2ccc(F)cc2)O3)cc1	none (no result: Vif inh)
CN(C)S(=O)(=O)N1CCN(S(=O)(=O)N2CCOCC2)CC1	none
CC(C)NC(=O)NC(=O)COC(=O)c1ccc(OC(F)(F)F)cc1	none (no result: FGF22 binding, CFTR F508del cor)
O=C(CN(Cc1ccccc1Cl)S(=O)(=O)c1ccc(Cl)cc1)N/N=C/c1ccc(C(=O)O)cc1	FGF22 binding 1.5
C[C@@H]1CCCCO[C@@H](CN(C)C(=O)NC2CCCCC2)[C@H](C)CN([C@@H](C)CO)C(=O)c2cc(NC(=O)Nc3ccc4c(c3)OCO4)ccc2O1	none (no result: Vif inh)
CC(=O)N(CCC1(C(C)C)CCOC(C)(C)C1)Cc1ccco1 (stereo not drawn)	none (no result: FGF22 binding, CFTR F508del cor)
O=C(O)c1ccc(C2SCC(=O)N2Cc2ccco2)cc1 (stereo not drawn)	FGF22 binding 1.5
COc1cc(CN2CCN(c3ccccc3F)CC2)c([N+](=O)[O-])cc1OC	FGF22 binding 44
CCOc1ccc(C(C)NC(=S)NCc2ccc(Cl)cc2)cc1 (stereo not drawn)	FGF22 binding 43
